Test results: the supplement of paper PMC10849652
Of roughly 7,900 targets only a part is listed; those with a hit were picked by preference. About 0.6% of all pairs of compound and target were hits.

Experiments:
Assay in all cases: log2 fold change, soluble protein after heating vs DMSO (PISA); higher = thermal stabilisation; K562 cells, 10 uM, 30 min; active = over 0.2 and 3.5 SD of the protein, either way, in both replicates (recomputed)
IRAK-1-4 Inhibitor I = compound: C1COCCN1CCN2C3=CC=CC=C3N=C2NC(=O)C4=CC(=CC=C4)[N+](=O)[O-] [IRAK-1-4 Inhibitor I]
Procedure, shortened: (§1)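 K562 cells at 2×10^6 cells/mL were treated with 10 μM compound for 30 min. Aliquots were heated for 3 min across 48°C-58°C, pooled, and extracted in PBS with 0.5% NP-40 at 4°C; soluble protein was the supernatant after 21,000xg for 90 min. Soluble protein was quantified by TMTpro 16plex LC-MS/MS with channel sums equalised, and reported as log2 fold change in thermal stability against DMSO controls, with values from duplicates.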

ibrutinib = compound: C=CC(=O)N1CCC[C@@H](n2nc(-c3ccc(Oc4ccccc4)cc3)c3c(N)ncnc32)C1 [ibrutinib]
Procedure, shortened: as §1

[1] = compound: CC(=O)c1cnc2ccc(-c3cc(Cl)c(O)c(Cl)c3)nc2c1N[C@H]1CC[C@H](CN(C)C)CC1
Procedure, shortened: as §1

ralimetinib = compound: CC(C)(C)Cn1c(N)nc2ccc(-c3[nH]c(C(C)(C)C)nc3-c3ccc(F)cc3)nc21 [ralimetinib]
Procedure, shortened: as §1

[2] = compound: CC(C)(O)CC(=O)NCCn1ccc2ncnc(Nc3ccc(Oc4cccc(C(F)(F)F)c4)c(Cl)c3)c21
Procedure, shortened: as §1

[3] = compound: CC(C)C1=C2N=C(C=C(N2N=C1)NCC3=CC=CC=C3)NCCCCCCN
Procedure, shortened: as §1

[4] = compound: CC(C)C[C@@H](C=O)NC(=O)[C@H](CC(C)C)NC(=O)[C@H](CC(C)C)NC(=O)OCc1ccccc1
Procedure, shortened: as §1

pinometostat = compound: CC(C)N(C[C@H]1O[C@@H](n2cnc3c(N)ncnc32)[C@H](O)[C@@H]1O)[C@H]1C[C@@H](CCc2nc3cc(C(C)(C)C)ccc3[nH]2)C1 [pinometostat]
Procedure, shortened: as §1

[5] = compound: CC1=C(C(CC(=O)N1)C2=CC=C(C=C2)C(F)(F)F)C(=O)NC3=C(C=C4C(=C3)C=NN4)F
Procedure, shortened: as §1

[6] = compound: CC1=C(C2=C(C=C1)C(=O)C3=CC=CC=C3N2CCCN)C
Procedure, shortened: as §1

Measured: log2 fold change

CSNK1A1 (UniProt P48729)
active: [3] -0.25
inactive: IRAK-1-4 Inhibitor I -0.016 | ibrutinib 0.015 | [1] -0.053 | ralimetinib 0.026 | [2] -0.041 | [4] 0.145 | pinometostat 0.112 | [5] 0.038 | [6] 0.028

CHEK1 (UniProt O14757)
inactive: IRAK-1-4 Inhibitor I -0.018 | ibrutinib -0.014 | [1] 0 | ralimetinib -0.076 | [2] -0.055 | [3] 0.003 | [4] 0.056 | pinometostat 0.018 | [5] 0.017 | [6] -0.029

CPSF6 isoform 2 (UniProt Q16630)
inactive: IRAK-1-4 Inhibitor I -0.047 | ibrutinib 0 | ralimetinib -0.017 | [2] 0.02 | [3] -0.029 | [4] -0.053 | pinometostat 0.004 | [5] -0.042 | [6] 0.195
active: [1] -0.599

CDK6 (UniProt Q00534)
Sequence of UniProt Q00534 (Q00534 whole entry, looked up): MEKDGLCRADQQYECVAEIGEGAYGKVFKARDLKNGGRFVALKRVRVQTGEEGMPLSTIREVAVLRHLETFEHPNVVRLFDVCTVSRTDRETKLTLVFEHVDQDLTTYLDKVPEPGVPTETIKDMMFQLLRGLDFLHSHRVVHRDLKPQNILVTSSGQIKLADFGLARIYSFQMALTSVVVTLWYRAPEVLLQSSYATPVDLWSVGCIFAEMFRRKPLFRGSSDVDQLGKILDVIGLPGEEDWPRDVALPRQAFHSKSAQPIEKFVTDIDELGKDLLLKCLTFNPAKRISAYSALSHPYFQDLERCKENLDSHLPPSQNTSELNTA
inactive: IRAK-1-4 Inhibitor I -0.014 | ibrutinib 0.031 | [1] 0.107 | ralimetinib 0.009 | [2] -0.009 | [3] -0.026 | [4] 0.086 | pinometostat 0.062 | [5] 0.02 | [6] -0.019

CD55 isoform 7 (UniProt P08174)
inactive: IRAK-1-4 Inhibitor I -0.043 | ibrutinib 0.071 | [1] -0.008 | ralimetinib 0.016 | [2] 0.037 | [3] 0.155 | [4] -0.012 | pinometostat 0.019 | [5] 0.02 | [6] -0.054

CPSF3 (UniProt Q9UKF6)
Sequence of UniProt Q9UKF6 (Q9UKF6 whole entry, looked up): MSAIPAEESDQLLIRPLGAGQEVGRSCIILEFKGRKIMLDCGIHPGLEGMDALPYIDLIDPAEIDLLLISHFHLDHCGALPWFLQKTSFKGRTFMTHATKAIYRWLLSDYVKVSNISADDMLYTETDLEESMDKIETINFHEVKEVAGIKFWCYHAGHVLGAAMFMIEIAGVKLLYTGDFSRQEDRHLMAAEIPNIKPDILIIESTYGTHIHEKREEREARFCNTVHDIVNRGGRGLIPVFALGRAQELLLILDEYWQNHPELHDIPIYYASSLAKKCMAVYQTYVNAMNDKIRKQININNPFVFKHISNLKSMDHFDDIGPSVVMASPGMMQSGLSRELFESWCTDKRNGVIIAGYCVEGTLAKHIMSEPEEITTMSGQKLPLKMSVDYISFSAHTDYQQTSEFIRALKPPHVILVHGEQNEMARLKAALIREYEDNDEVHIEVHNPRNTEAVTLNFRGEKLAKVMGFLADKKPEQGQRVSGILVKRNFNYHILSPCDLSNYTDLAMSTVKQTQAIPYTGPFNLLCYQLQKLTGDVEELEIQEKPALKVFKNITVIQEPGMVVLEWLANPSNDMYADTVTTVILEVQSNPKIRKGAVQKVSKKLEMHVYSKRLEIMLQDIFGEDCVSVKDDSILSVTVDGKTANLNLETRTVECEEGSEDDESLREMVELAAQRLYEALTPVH
inactive: IRAK-1-4 Inhibitor I -0.044 | ibrutinib -0.04 | [1] 0.026 | ralimetinib -0.006 | [2] 0.028 | [3] -0.052 | [4] 0.035 | pinometostat 0.036 | [5] -0.025 | [6] -0.013

CDK16 isoform 2 (UniProt Q00536)
active: [1] 0.843
inactive: IRAK-1-4 Inhibitor I -0.029 | ibrutinib -0.018 | ralimetinib 0.05 | [2] -0.031 | [3] 0.069 | [4] 0.059 | pinometostat 0.016 | [5] -0.03 | [6] 0.025

CHMP4C (UniProt Q96CF2)
Sequence of UniProt Q96CF2 (Q96CF2 whole entry, looked up): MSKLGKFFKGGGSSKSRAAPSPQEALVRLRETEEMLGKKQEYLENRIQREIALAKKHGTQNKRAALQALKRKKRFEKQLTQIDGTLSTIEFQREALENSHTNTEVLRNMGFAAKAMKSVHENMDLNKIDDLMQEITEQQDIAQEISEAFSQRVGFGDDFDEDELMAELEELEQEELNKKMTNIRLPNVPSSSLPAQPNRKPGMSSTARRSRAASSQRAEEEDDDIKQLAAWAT
inactive: IRAK-1-4 Inhibitor I 0.097 | ibrutinib -0.022 | [1] -0.028 | ralimetinib -0.087 | [2] -0.018 | [3] -0.099 | [4] 0.039 | pinometostat -0.095 | [5] 0.021 | [6] -0.019

CMTR1 (UniProt Q8N1G2)
inactive: IRAK-1-4 Inhibitor I -0.007 | ibrutinib -0.011 | [1] -0.014 | ralimetinib -0.026 | [2] -0.024 | [3] -0.011 | [4] -0.002 | pinometostat -0.029 | [5] -0.007 | [6] 0.169

C1D (UniProt Q13901)
inactive: IRAK-1-4 Inhibitor I 0.013 | ibrutinib -0.041 | [1] -0.081 | ralimetinib 0.016 | [2] -0.047 | [3] 0.072 | [4] 0.055 | pinometostat -0.081 | [5] 0.084 | [6] -0.004

CCAR1 (UniProt Q8IX12)
Sequence of UniProt Q8IX12 (Q8IX12 whole entry, looked up): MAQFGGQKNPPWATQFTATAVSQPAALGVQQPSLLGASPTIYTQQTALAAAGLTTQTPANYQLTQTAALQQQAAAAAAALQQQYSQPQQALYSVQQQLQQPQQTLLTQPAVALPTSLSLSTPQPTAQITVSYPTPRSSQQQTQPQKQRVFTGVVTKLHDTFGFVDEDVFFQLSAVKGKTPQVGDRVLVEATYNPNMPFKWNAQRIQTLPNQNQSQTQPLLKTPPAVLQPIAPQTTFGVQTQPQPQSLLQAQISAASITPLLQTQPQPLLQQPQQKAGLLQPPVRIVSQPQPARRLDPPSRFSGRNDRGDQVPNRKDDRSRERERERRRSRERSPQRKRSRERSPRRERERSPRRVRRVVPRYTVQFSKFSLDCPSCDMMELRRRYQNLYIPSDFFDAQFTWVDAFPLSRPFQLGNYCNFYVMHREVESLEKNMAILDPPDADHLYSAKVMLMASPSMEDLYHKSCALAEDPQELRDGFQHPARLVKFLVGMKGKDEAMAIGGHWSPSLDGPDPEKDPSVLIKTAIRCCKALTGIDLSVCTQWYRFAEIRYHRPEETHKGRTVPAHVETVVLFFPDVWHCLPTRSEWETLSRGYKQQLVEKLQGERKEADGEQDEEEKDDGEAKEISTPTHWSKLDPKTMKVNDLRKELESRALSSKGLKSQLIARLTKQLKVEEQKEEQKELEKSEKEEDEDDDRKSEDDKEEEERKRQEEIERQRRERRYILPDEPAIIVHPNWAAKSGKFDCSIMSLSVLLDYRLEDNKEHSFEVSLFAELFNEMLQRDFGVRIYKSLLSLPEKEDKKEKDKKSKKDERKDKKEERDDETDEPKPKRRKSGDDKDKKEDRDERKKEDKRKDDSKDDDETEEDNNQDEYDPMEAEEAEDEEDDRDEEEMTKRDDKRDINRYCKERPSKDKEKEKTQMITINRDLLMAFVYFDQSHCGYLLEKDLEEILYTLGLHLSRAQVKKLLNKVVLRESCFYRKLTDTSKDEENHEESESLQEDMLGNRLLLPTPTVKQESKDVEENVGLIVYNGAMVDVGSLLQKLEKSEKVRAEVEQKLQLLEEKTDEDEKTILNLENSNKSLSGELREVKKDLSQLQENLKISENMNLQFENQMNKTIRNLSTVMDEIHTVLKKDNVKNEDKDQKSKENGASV
inactive: IRAK-1-4 Inhibitor I 0.002 | ibrutinib 0.003 | [1] -0.039 | ralimetinib -0.012 | [2] -0.103 | [3] -0.168 | [4] 0.006 | pinometostat -0.009 | [5] -0.03 | [6] 0.209

CETN2 (UniProt P41208)
inactive: IRAK-1-4 Inhibitor I -0.067 | ibrutinib 0.006 | [1] -0.019 | ralimetinib -0.012 | [2] 0.074 | [3] 0.17 | [4] 0.043 | pinometostat 0.011 | [5] 0.075 | [6] -0.045

CDK13 (UniProt Q14004)
inactive: IRAK-1-4 Inhibitor I -0.05 | ibrutinib 0.024 | ralimetinib 0.199 | [2] 0.031 | [3] -0.171 | [4] 0.081 | pinometostat 0.043 | [5] 0.013 | [6] -0.017
active: [1] -0.52

CDC42BPB (UniProt Q9Y5S2)
active: [1] -0.637
inactive: IRAK-1-4 Inhibitor I -0.022 | ibrutinib -0.167 | ralimetinib 0.124 | [2] 0.023 | [3] -0.063 | [4] -0.009 | pinometostat 0.267 | [5] -0.038 | [6] 0.023

CSNK2A2 (UniProt P19784)
Sequence of UniProt P19784 (P19784 whole entry, looked up): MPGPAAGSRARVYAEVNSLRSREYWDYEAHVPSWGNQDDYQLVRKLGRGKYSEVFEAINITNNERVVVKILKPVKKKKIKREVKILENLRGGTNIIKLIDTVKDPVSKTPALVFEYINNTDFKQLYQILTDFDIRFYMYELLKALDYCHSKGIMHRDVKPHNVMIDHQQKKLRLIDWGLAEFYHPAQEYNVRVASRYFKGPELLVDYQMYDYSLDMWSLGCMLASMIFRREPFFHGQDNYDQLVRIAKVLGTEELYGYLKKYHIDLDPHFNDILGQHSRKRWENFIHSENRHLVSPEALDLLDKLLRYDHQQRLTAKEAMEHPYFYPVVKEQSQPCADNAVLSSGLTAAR
active: [1] 0.585 | [6] 0.235
inactive: IRAK-1-4 Inhibitor I 0.033 | ibrutinib 0.006 | ralimetinib 0.001 | [2] -0.065 | [3] 0.026 | [4] -0.029 | pinometostat 0.149 | [5] 0.009

COMT (UniProt P21964)
inactive: IRAK-1-4 Inhibitor I 0.01 | ibrutinib -0.032 | [1] -0.065 | ralimetinib -0.043 | [2] -0.007 | [3] 0.006 | [4] -0.039 | pinometostat -0.024 | [5] -0.068 | [6] 0.053

CREB3L2 (UniProt Q70SY1)
Sequence of UniProt Q70SY1 (Q70SY1 whole entry, looked up): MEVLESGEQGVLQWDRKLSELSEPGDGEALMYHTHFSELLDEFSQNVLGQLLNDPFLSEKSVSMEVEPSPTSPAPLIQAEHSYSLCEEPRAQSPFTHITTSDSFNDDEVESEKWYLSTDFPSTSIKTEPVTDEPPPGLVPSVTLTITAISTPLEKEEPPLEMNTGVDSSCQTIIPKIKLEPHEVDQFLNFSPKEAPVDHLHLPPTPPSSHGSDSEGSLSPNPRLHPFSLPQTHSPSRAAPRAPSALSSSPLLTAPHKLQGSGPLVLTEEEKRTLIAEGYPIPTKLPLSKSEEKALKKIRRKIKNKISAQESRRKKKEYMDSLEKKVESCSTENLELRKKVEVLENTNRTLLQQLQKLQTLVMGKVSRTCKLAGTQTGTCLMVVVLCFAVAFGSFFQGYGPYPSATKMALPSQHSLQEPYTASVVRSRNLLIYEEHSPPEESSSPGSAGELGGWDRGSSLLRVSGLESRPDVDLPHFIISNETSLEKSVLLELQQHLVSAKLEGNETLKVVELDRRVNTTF
inactive: IRAK-1-4 Inhibitor I 0.055 | ibrutinib 0.168 | [1] -0.108 | ralimetinib -0.01 | [2] -0.08 | [3] 0.322 | [4] 0.607 | pinometostat -0.193 | [5] -0.058 | [6] 0.074

CSNK2B (UniProt P67870)
Sequence of UniProt P67870 (P67870 whole entry, looked up): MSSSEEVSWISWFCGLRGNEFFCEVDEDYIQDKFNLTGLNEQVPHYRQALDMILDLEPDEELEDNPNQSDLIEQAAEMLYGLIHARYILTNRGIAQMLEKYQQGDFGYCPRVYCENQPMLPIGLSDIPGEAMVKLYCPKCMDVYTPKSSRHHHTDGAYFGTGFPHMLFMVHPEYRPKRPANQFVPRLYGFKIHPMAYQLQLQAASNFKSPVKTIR
inactive: IRAK-1-4 Inhibitor I -0.003 | ibrutinib -0.014 | ralimetinib -0.006 | [2] -0.021 | [3] -0.087 | [4] -0.003 | pinometostat 0.044 | [5] 0.022 | [6] 0.096
active: [1] 0.266

CHKA (UniProt P35790)
Sequence of UniProt P35790 (P35790 whole entry, looked up): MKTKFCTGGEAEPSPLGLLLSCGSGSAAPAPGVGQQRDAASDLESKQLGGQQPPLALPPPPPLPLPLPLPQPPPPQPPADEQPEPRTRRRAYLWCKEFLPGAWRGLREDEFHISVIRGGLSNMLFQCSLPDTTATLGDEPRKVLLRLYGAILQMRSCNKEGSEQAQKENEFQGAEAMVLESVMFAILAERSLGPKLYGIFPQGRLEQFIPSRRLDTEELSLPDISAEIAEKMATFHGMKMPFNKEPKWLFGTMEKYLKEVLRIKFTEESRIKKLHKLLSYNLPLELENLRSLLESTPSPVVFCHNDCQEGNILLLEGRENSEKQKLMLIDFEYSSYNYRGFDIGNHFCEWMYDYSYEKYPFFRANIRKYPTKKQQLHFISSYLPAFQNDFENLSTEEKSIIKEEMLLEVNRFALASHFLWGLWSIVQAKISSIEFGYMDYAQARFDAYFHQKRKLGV
inactive: IRAK-1-4 Inhibitor I -0.034 | ibrutinib 0 | [1] 0.085 | ralimetinib 0.006 | [2] 0.057 | [3] 0.113 | [4] 0.019 | pinometostat 0.088 | [5] -0.061 | [6] 0.079

CDC42EP1 (UniProt Q00587)
active: [1] -0.527 | [3] -0.43
inactive: IRAK-1-4 Inhibitor I 0.097 | ibrutinib 0.086 | ralimetinib 0.076 | [2] -0.104 | [4] -0.009 | pinometostat -0.043 | [5] -0.054 | [6] -0.055

COPS4 (UniProt Q9BT78)
inactive: IRAK-1-4 Inhibitor I 0.015 | ibrutinib 0.043 | [1] 0.01 | ralimetinib -0.004 | [2] -0.014 | [3] 0.009 | [4] -0.008 | pinometostat -0.048 | [5] -0.019 | [6] 0.028

CES2 isoform 4 (UniProt O00748)
inactive: IRAK-1-4 Inhibitor I -0.005 | ibrutinib 0.077 | [1] 0.038 | ralimetinib 0.006 | [2] 0.012 | [3] 0.045 | [4] 0.06 | pinometostat -0.02 | [5] -0.128 | [6] 0

CKB (UniProt P12277)
inactive: IRAK-1-4 Inhibitor I 0.014 | ibrutinib -0.024 | [1] -0.009 | ralimetinib -0.01 | [2] -0.077 | [3] -0.045 | [4] 0.021 | pinometostat -0.02 | [5] -0.014 | [6] 0.059

C9orf64 (UniProt Q5T6V5)
Sequence of UniProt Q5T6V5 (Q5T6V5 whole entry, looked up): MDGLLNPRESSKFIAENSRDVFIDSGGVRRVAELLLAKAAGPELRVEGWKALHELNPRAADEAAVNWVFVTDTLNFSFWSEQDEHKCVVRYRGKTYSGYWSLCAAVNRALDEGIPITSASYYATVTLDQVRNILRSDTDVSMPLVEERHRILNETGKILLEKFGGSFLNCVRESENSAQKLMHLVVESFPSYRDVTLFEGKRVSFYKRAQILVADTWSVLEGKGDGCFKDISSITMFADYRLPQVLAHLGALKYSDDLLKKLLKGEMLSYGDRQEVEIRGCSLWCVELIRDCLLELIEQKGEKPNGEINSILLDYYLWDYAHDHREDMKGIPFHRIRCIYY
inactive: IRAK-1-4 Inhibitor I -0.041 | ibrutinib -0.03 | [1] -0.019 | ralimetinib -0.018 | [2] -0.181 | [3] -0.288 | [4] 0.012 | pinometostat 0.053 | [5] 0.02 | [6] -0.097

CDK9 isoform 2 (UniProt P50750)
inactive: IRAK-1-4 Inhibitor I -0.02 | ibrutinib -0.017 | [1] 0.233 | ralimetinib -0.008 | [2] 0 | [3] -0.113 | [4] 0.044 | pinometostat 0.157 | [5] -0.03 | [6] -0.144

CAB39L (UniProt Q9H9S4)
Sequence of UniProt Q9H9S4 (Q9H9S4 whole entry, looked up): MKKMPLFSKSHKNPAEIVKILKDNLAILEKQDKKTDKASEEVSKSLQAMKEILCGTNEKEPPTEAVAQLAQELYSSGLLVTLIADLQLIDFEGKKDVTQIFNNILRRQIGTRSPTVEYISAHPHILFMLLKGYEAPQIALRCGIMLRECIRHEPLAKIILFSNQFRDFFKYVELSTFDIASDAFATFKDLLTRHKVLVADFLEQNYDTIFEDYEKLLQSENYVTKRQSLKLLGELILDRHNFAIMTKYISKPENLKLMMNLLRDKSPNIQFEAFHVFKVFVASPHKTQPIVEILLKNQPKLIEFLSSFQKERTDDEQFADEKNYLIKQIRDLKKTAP
inactive: IRAK-1-4 Inhibitor I 0.018 | ibrutinib 0.001 | [1] -0.126 | ralimetinib 0.057 | [2] -0.152 | [3] -0.024 | [4] 0.032 | pinometostat 0.102 | [6] -0.483

CDK5 (UniProt Q00535)
Sequence of UniProt Q00535 (Q00535 whole entry, looked up): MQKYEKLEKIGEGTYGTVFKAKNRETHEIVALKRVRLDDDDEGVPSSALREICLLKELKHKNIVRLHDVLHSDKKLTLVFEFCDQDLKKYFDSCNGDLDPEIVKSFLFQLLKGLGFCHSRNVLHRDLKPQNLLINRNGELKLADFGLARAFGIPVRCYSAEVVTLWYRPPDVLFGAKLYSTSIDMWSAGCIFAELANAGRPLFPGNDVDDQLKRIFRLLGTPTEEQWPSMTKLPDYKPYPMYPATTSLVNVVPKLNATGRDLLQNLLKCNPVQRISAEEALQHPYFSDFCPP
inactive: IRAK-1-4 Inhibitor I 0.008 | ibrutinib -0.009 | [1] 0.038 | ralimetinib 0.032 | [2] -0.07 | [3] -0.021 | [4] 0.043 | pinometostat 0.024 | [5] 0.038 | [6] 0.028

COMMD2 (UniProt Q86X83)
inactive: IRAK-1-4 Inhibitor I -0.009 | ibrutinib -0.038 | [1] -0.119 | ralimetinib -0.023 | [2] -0.179 | [3] -0.271 | [4] 0.007 | pinometostat 0.037 | [5] 0.008 | [6] 0.01

COASY isoform 2 (UniProt Q13057)
inactive: IRAK-1-4 Inhibitor I 0.039 | ibrutinib 0.004 | [1] -0.016 | ralimetinib -0.032 | [2] -0.063 | [3] 0.037 | [4] -0.02 | pinometostat 0.005 | [5] -0.018 | [6] 0.079

CSTF2 (UniProt P33240)
inactive: IRAK-1-4 Inhibitor I 0.011 | ibrutinib 0.008 | [1] 0.057 | ralimetinib -0.006 | [2] 0.025 | [3] 0.093 | [4] -0.006 | pinometostat -0.008 | [5] 0 | [6] 0.169

CRKL (UniProt P46109)
active: [1] -1.24
inactive: IRAK-1-4 Inhibitor I 0.035 | ibrutinib -0.102 | ralimetinib -0.054 | [2] -0.004 | [3] 0.042 | [4] 0.057 | pinometostat -0.022 | [5] 0.042 | [6] -0.008

CPT1A (UniProt P50416)
inactive: IRAK-1-4 Inhibitor I -0.163 | ibrutinib -0.024 | [1] -0.103 | ralimetinib 0.05 | [2] 0.049 | [3] 0.195 | [4] -0.03 | pinometostat 0.06 | [5] -0.109 | [6] -0.047
